Bioassay records from PubChem BioAssay.
In the library only some 12% were active in any assay of this set; here they are far more common.
HP1b chromo inh = inhibitors of HP1-beta chromodomain binding to methylated histone tails. AlphaScreen HP1-beta / biotin-H3K9me3 peptide binding. P83916. actives 0.56% (n = 390,000). AID 540317. Potency, µM (titrated, usually from 114 µM), hits mostly inhibitors; note: nearly all actives have a fitted effect of over 70% in size
Target sequence (P83916 whole entry, looked up): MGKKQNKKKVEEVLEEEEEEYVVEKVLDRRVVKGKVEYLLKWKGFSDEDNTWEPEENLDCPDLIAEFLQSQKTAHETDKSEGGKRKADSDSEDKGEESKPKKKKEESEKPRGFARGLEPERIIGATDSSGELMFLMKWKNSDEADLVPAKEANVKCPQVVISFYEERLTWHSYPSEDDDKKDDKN
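HP1-beta protein (50 nM final) preincubated 30 min at room temperature with biotinylated H3(1-18)K9me3 peptide (50 nM) in PBS pH 7.4, 0.01% Tween-20, then compound added for 30 min. AlphaScreen streptavidin donor/nickel chelate acceptor beads (10 ug/mL final), 30 min dark, luminescence read.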
BAZ2B block = blocks human BAZ2B. actives 4.4% (n = 360,000). AlphaScreen BAZ2B-H3K14Ac peptide displacement. Q9UIF8. AID 504333. Potency, µM (series often up to 114 µM), most hits filed as inhibitors; note: nearly all actives have a fitted effect of over 60% in size
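Compounds, titrated to a top concentration of 110 uM, were incubated 30 min at room temperature with preformed BAZ2B/acetyl-K14 H3 peptide complex (50 nM each). Proximity signal was measured by AlphaScreen after 20 min with beads.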
JMJD2A Tudor inh = blocks the human JMJD2A Tudor domain; O75164; AlphaScreen JMJD2A-Tudor / H3K4me3 peptide binding; Potency, µM (top dose mostly 114 µM), most hits filed as inhibitors; actives 4.4% (n = 390,000); AID 504339; note: nearly all actives have a fitted effect of over 50% in size
L3MBTL1 block = L3MBTL1 (human) inhibition | Q9Y468 | AlphaScreen L3MBTL1–H3K9me1 peptide binding | Potency, µM (doses to about 57.1 µM), actives largely listed as inhibitors | actives 0.66% (n = 230,000); note: nearly all actives have a fitted effect of over 60% in size
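First, the protein-peptide complex forms for 30 min at room temperature (L3MBTL1 50 nM, biotinylated H3K9me1 peptide 75 nM). Next, compounds are pin-transferred and incubated 30 min. Finally, AlphaScreen beads are added and read after 30 min.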
G9a inh = blocks human histone lysine methyltransferase G9a; G9a H3K9 monomethylation, AlphaScreen, 2 h; Potency, µM (top dose mostly 102 µM), most hits filed as inhibitors; actives 8.8% (n = 350,000); AID 504332; note: nearly all actives have a fitted effect of over 75% in size
Target sequence (Q96KQ7 913-1193 limits assumed): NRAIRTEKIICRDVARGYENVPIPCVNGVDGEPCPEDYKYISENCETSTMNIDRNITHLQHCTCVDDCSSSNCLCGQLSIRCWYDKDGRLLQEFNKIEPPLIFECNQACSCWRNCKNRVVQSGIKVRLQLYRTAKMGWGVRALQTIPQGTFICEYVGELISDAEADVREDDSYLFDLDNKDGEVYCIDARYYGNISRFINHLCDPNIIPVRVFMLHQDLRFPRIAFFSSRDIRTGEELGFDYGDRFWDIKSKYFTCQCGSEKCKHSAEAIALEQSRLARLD
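AlphaScreen detection with an anti-monomethyl H3K9 antibody quantified product after a 2 h room-temperature reaction containing 500 nM biotinylated H3K9 peptide, 20 µM SAM and 20 nM enzyme, which had been preincubated 15 min with compound.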
Sfp PPTase inh = inhibitors of Bacillus subtilis Sfp phosphopantetheinyl transferase. Q9F4F7. AID 1490. Biochemical Sfp PPTase activity, qHTS. actives 3.5% (n = 310,000). Potency, µM, most hits filed as inhibitors;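 note: the enzyme is Sfp with the accession as filed and its product quenches rhodamine fluorescence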
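Fluorescence-quenching assay: 15 nM Sfp-PPTase preincubated 15 min at room temperature with compound, then 5 uM rhodamine-CoA and 12.5 uM BHQ-2-labelled YbbR peptide added. Fluorescence (ex 525/em 598 nm) read at start and after 30 min; difference gives rate.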
Large screens that a line does not name were inactive. Calls come from the whole dose curve; as a rule, active = well fitted curve in the direction sought with a large enough effect; inconclusive = small, poorly fitted or top-dose-only effect, or another doubt; inactive = no such curve, though single readings can be large; an effect the other way counts as inactive or inconclusive.

COc1ccc2cc(C(=O)N3CCc4ccccc43)[nH]c2c1	none (no result: L3MBTL1 block)
COc1ccc(NC2CCCN(Cc3cccc4cnccc34)C2)cc1OC (stereo not drawn)	BAZ2B block inconclusive, JMJD2A Tudor inh inconclusive, G9a inh inconclusive
COc1ccccc1N1CCN(C(=O)CSc2nnc(NC(=O)c3ccco3)s2)CC1	G9a inh 50.1µM
CCOC(=O)NC(NC(=S)Nc1ccc(OC)cc1)C(Cl)(Cl)Cl (stereo not drawn)	G9a inh 6.3µM
O=C(CSc1n[nH]c(-c2ccccn2)n1)Nc1ccc(F)cc1	BAZ2B block 4µM, JMJD2A Tudor inh 5.6µM (no result: L3MBTL1 block)
COC(=O)c1c(NC(=O)C2CC=CCC2C(=O)O)sc(C(N)=O)c1C (stereo not drawn)	G9a inh 18µM (no result: L3MBTL1 block)
Cc1cc2c(cc1Cl)C(c1ccccc1C)CC(=O)O2 (stereo not drawn)	none (no result: HP1b chromo inh, BAZ2B block, JMJD2A Tudor inh, L3MBTL1 block)
COc1ccc(C)cc1NC(=O)Cn1c(=O)oc2cc(S(=O)(=O)N3CCCCCC3)ccc21	G9a inh inconclusive (no result: L3MBTL1 block, Sfp PPTase inh)
Cc1noc(C)c1C(=O)Nc1ccc(-c2nnc3n2CCCCC3)cc1	none (no result: Sfp PPTase inh)
C/C(=N/N=C(/N)SCc1ccccc1)C(C)(C)C	G9a inh 10µM
Cc1csc2c(NCCCN3CCOCC3)ncnc12	none
Nc1nc(NCCOCCO)nc(NCc2ccccc2)c1[N+](=O)[O-]	none (no result: L3MBTL1 block)
Cc1ccc(N2C(=O)[C@@H]3CSC(c4ccc(C(F)(F)F)cc4)N3C2=O)cc1 (stereo partly drawn)	none (no result: L3MBTL1 block, Sfp PPTase inh)
CC(C)c1ccc(NC2CCCN(C(=O)c3cccc(N4CCNC4=O)c3)C2)cc1 (stereo not drawn)	BAZ2B block inconclusive (no result: L3MBTL1 block, G9a inh)
CCOC(=O)c1ccc(N/C=C/C(=O)C(C)(C)C)cc1	none
COc1ccc(C2NC3=C(CCCC3)C(C#N)(C#N)C2(C#N)C#N)cc1 (stereo not drawn)	G9a inh 8.91µM, Sfp PPTase inh 56.2µM (no result: HP1b chromo inh, JMJD2A Tudor inh)
BrC(/C=N/Nc1nc(N2CCOCC2)nc(N2CCOCC2)n1)=C/c1ccccc1	BAZ2B block inconclusive, Sfp PPTase inh 79µM
Cc1ccc(NS(=O)(=O)c2c(C(=O)N3CCCC3)c(C)n(C)c2C)cc1	none (no result: L3MBTL1 block)
C#CCOCCOCCOCCNc1nc(N2CCN(C(=O)CCCCCCCCCCNC(=O)[C@@H](CCC(=O)O)n3cc(CCCCCN)nn3)CC2)nc(N2CCN(C(=O)CCCCCCCCCCNC(=O)[C@H]([C@@H](C)CC)n3cc(CCCCCN)nn3)CC2)n1	BAZ2B block 56µM, JMJD2A Tudor inh inconclusive (no result: Sfp PPTase inh)
Cc1ccc(S(=O)(=O)O)cc1C	none (no result: HP1b chromo inh, BAZ2B block, JMJD2A Tudor inh, L3MBTL1 block)
O=C(CN1C(=O)COc2ccccc21)N(Cc1ccccc1)Cc1ccccn1	G9a inh inconclusive
c1ccc(N2CCN(c3nc4cc5c(cc4s3)OCO5)CC2)cc1	G9a inh inconclusive, Sfp PPTase inh 44.7µM
O=C(Nc1ccc(C(=O)N2CCN(c3ccccn3)CC2)cc1)c1ccc(Br)o1	BAZ2B block inconclusive (no result: Sfp PPTase inh)
Cc1oc(-c2ccccc2)cc1C(=O)Nc1cccc(/C=C\C(=O)O)c1	G9a inh 44.7µM (no result: L3MBTL1 block)
O=C(CN1C(=O)NC2(CCCC2)C1=O)OCC(=O)c1cccc(Cl)c1	G9a inh 50µM (no result: Sfp PPTase inh)
CCN(CC)c1ccc(NC(=O)CCS(=O)(=O)c2cccc3nsnc23)c(C)c1	HP1b chromo inh inconclusive, BAZ2B block inconclusive, JMJD2A Tudor inh 56µM, G9a inh 40µM
O=C(NCC(=O)N(CCc1ccccc1)C(C(=O)NC1CCCCC1)c1ccncc1)c1ccco1 (stereo not drawn)	G9a inh 39.8µM
Nc1cc2c3ccccc3ccc2c2ccccc12	none (no result: BAZ2B block, L3MBTL1 block, G9a inh, Sfp PPTase inh)
Cc1ccc(/C=C2\SC(=S)N(CCC(=O)NNC(=O)c3ccccc3O)C2=O)cc1	none (no result: L3MBTL1 block)
O=C(Nc1nnc(-c2ccco2)o1)c1ccc(N2C(=O)CCC2=O)cc1	BAZ2B block 18µM, JMJD2A Tudor inh 28µM, Sfp PPTase inh 79µM (no result: L3MBTL1 block)
Cc1ccc(C)c(NC(=O)CSc2ncc3c(n2)-c2ccccc2N(Cc2ccccc2C)S3(=O)=O)c1	none (no result: L3MBTL1 block, Sfp PPTase inh)
CCCCN(CC)CCCNC(=O)Cn1nc(CC)n2c(cc3sccc32)c1=O	none (no result: L3MBTL1 block, Sfp PPTase inh)
COc1cc(CNC(=O)c2ccc3oc(C(C)C)nc3c2)cc(OC)c1	none (no result: L3MBTL1 block)
